CD40 NFkB inh = CD40 pathway inhibition in BL2 cells. BL2 NF-kB luciferase reporter, CD40L-induced, 4 h. inhibition, % at 10 µM. 83,000 tested, 0.94% active;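 active = mean inhibition of at least 50% with a set share of replicates also reaching that level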;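 note: 0% = neutral control wells and 100% = IKK inhibitor VII at 50 µM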
* hit, by the source's call; ! = not confirmed by another sample; [ ] = another dose, or the depositor's remark. The full list was thinned out, with hits kept by preference.

SMILES	CD40 NFkB inh
COc1ccc2c(c1)CCc1c(C(=O)NCc3ccc(F)cc3)noc1-2	3
CCCNC(=O)c1cc2c(c(-c3cccc(-c4cc5ccccc5o4)c3)n1)[C@H](CCO)N(C(=O)NC(C)C)C2	56*[25 µM]
COC(=O)c1nn(-c2ccccc2)c(-c2ccccc2)c1C(=O)c1ccccc1	7
CC(C)NC(=O)N(C)C[C@H]1OCc2ccccc2-c2ccccc2C(=O)N([C@H](C)CO)C[C@@H]1C	-5
C[C@@H]1CCCCO[C@H](CN(C)Cc2ccc(C(F)(F)F)cc2)[C@H](C)CN([C@@H](C)CO)C(=O)c2cc(NC(=O)Nc3cccc4ccccc34)ccc2O1	15[25 µM]
C[C@H](CO)N1C[C@H](C)[C@H](CN(C)Cc2cccc(F)c2)OCc2ccccc2-c2c(n(C)c3ccccc23)C1=O	10
O=C(CCCCC(=O)OC1CCCCC1)OC1CCCCC1	-10
Cc1nc(N2[C@H](CO)[C@H](c3ccccc3)[C@H]2CNCC2CCCC2)sc1C	19
N#C[C@H]1[C@@H](c2ccc(C#Cc3ccccc3F)cc2)[C@@H](CO)N1C(=O)C1CCCCC1	29
COCC(=O)N1[C@@H]2CN(C(=O)Nc3ccccc3Cl)c3ccccc3[C@@H]2[C@@H]1CO	-9[25 µM]
CCCSc1ncnc2sc(C)c(C)c12	8
O=C(c1ccc(-c2ccc([N+](=O)[O-])cc2)o1)N1CCCC(C(F)(F)F)C1 (stereo unspecified)	61*
CN1[C@@H]2c3ccc(-c4ccccc4F)c(=O)n3C[C@@H]2[C@@H](CO)[C@@H]1C(=O)NCc1ccncc1	0[25 µM]
COc1ccccc1NC(=O)N(C)C[C@H]1OCc2ccccc2-c2c(n(C)c3ccccc23)C(=O)N([C@@H](C)CO)C[C@H]1C	1
CC(=O)Nc1ccc(Br)c(Cl)c1	3
Cc1cc(NC(c2cccnc2)c2ccc3cccnc3c2O)no1 (stereo unspecified)	-52
O=C(C1CCCC1)N1C[C@@H]2N[C@H](C1)C2c1ccc(-c2cccc(F)c2)cc1 (stereo partly specified)	8
COc1cccc(NC(=O)N2CC(=O)N3[C@H](CO)[C@@H](c4ccc(C#CCC5CCCC5)cc4)[C@@H]3C2)c1	23[25 µM]
CN(C)C(=O)[C@@H]1[C@@H](CO)[C@@H]2Cn3c(ccc(C4=CCCC4)c3=O)[C@H]1N2Cc1cccnc1	-3[25 µM]
O=C(Cc1ccccc1)N1CC[C@@H]2[C@H]1c1cc(C#Cc3cccc(F)c3)ccc1N[C@@H]2CO	82*[25 µM]
Cc1ccc(Nc2ncccc2C(=O)O)cc1C	-63
COc1ccc(C(=O)N2C[C@@H]3[C@H](c4ccccc42)[C@H](CO)N3C(=O)NC(C)C)cc1	4[25 µM]
COc1ccc(S(=O)(=O)N(C)C[C@H]2Oc3ccc(NC(=O)Nc4ccc(C(F)(F)F)cc4)cc3C(=O)N([C@H](C)CO)C[C@H]2C)cc1	66*[25 µM]
O=C(NC1CCC1)[C@@H]1[C@@H](CO)[C@@H]2Cn3c(cccc3=O)[C@H]1N2Cc1cc(F)ccc1F	3[25 µM]
Cc1ccc(-n2ncc3c(N4CCN(c5ccccc5)CC4)ncnc32)c(C)c1	15
SMILES	CD40 NFkB inh
CC(=O)Nc1ccc2c(c1)C(=O)N(C)C[C@H](C)[C@@H](CN(C)C(=O)OC(C)(C)C)O2	5
N#Cc1cccc(-c2ccc([C@@H]3[C@@H](CO)N4CCCCN(C(=O)Nc5cccc(F)c5)C[C@H]34)cc2)c1	17[25 µM]
COc1cc(OC)cc(C(=O)OCC(=O)c2cc(C)n(CC3CCCO3)c2C)c1 (stereo unspecified)	-27
COC(=O)[C@H]1[C@H](CO)[C@H]2Cn3c(ccc(C4=CCCCC4)c3=O)[C@H]2N1C(=O)C1CCCC1	24
Cc1cccc(S(=O)(=O)N(C)C[C@@H]2OCc3ccccc3-c3c(n(C)c4ccccc34)C(=O)N([C@H](C)CO)C[C@@H]2C)c1	15
O=C(C1CCCCC1)N1CCCn2c1nc1ccccc12	9
O=C(NC(=O)c1ccccc1)Nc1ccccn1	108*
CC(=NNC(=S)N1CC2CCC(CC2)C1)c1cccc(C)n1	-20
CC1CC(C)(C)Nc2ccc(OC(=O)c3ccco3)cc21 (stereo unspecified)	68*
C[C@@H]1CN([C@H](C)CO)C(=O)c2c(c3ccccc3n2C)-c2ccccc2CO[C@@H]1CN(C)C(=O)c1ccncc1	-3
C[C@@H]1CN([C@H](C)CO)C(=O)c2ccccc2-c2ccccc2CO[C@H]1CN(C)C(=O)CCN(C)C	-9
C[C@@H]1CN([C@@H](C)CO)C(=O)c2cccc(NC(=O)C3CCOCC3)c2O[C@@H]1CN(C)Cc1ccncc1	-11[25 µM]
CCC(=O)N[C@H]1C=C[C@H](CC(=O)NCCN2CCCCC2)O[C@@H]1CO	0
CNC[C@@H]1Oc2c(cccc2N(C)C)C(=O)N(C)C[C@@H]1C	-1
O=C1C(=C(c2ccccc2)N2CCOCC2)Cc2ccccc21	89*
COc1ccc(C#Cc2ccc3c(c2)[C@H]2[C@H](CCN2C(=O)C2CCC2)[C@@H](CO)N3)cc1	4
CN1c2ccc(-c3cccc(F)c3)cc2[C@@H]2[C@@H](CCN2C(=O)C2CC2)[C@@H]1CO	20
COC(=O)CNC(=O)c1cccc(Cl)c1	13
CCC(=O)N1[C@@H]2CN(C(=O)c3ccncc3)c3ccccc3[C@@H]2[C@@H]1CO	-2[25 µM]
O=C(O)c1cc(-c2ccccc2)c(N2CCOCC2)s1	8
C[C@@H]1CCCCO[C@H](CN(C)Cc2ccc(C(F)(F)F)cc2)[C@@H](C)CN([C@@H](C)CO)C(=O)c2cc(NC(=O)Nc3cccc4ccccc34)ccc2O1	51*[25 µM]
CCN(CC(=O)Nc1c(F)cccc1F)C(=O)/C=C/c1ccc(C)o1	84*
COc1ccc(CN(C)C[C@H]2Oc3c(NC(=O)c4cnccn4)cccc3C(=O)N([C@@H](C)CO)C[C@@H]2C)cc1	-19[25 µM]
CC(C)[C@@H]1COCc2cnnn2CCC[C@@H](C)C(=O)N1	-8[25 µM]
O=C(NCC(F)(F)F)[C@H]1[C@H](CO)[C@H]2Cn3c(cccc3=O)[C@H]2N1C(=O)c1ccccc1F	8[25 µM]
SMILES	CD40 NFkB inh
CCOc1ccc(/C=C/C(=O)N(CC)CC(=O)Nc2c(F)cccc2F)cc1OC	5
O=C(Cc1ccccc1)N1CC[C@@H]2[C@@H](CO)Nc3ccc(C#Cc4cccc(F)c4)cc3[C@@H]21	2[25 µM]
C/C=C/c1cccc(-c2nc(C(=O)NCc3ccccc3)cc3c2[C@H](CCO)N([S@@](=O)C(C)(C)C)C3)c1	1
C[C@@H]1CCCCO[C@@H](CN(C)Cc2ccc(C(F)(F)F)cc2)[C@@H](C)CN([C@H](C)CO)C(=O)c2cc(NC(=O)Nc3cccc4ccccc34)ccc2O1	16[25 µM]
O=C1NC2c3c(I)sc(I)c3C(=O)C2O1 (stereo unspecified)	101*
COC(=O)c1ccccc1NC(=O)C(CCS(C)(=O)=O)NC(C)=O (stereo unspecified)	7
O=C1C=CC(=O)N1c1cccc2cccnc12	50*
C[C@H](CO)N1C[C@H](C)[C@@H](CN(C)Cc2ccc(Cl)c(Cl)c2)OCc2ccccc2-c2ccccc2C1=O	-2[25 µM]
COc1ccc(C=Cc2ccc3ccccc3n2)c(OC)c1	49*
CC(C)NC(=O)N1C[C@H]2[C@@H](c3ccccc31)[C@H](CO)N2C(=O)Nc1ccc(F)cc1	3
Cc1ccc(-c2cc(C(=O)N3CCOCC3)c3ccccc3n2)o1	-11
CCN1C[C@@H](C)[C@H](OC)CN(C)C(=O)c2cc(NC(=O)c3ccno3)ccc2OC[C@H]1C	-2[25 µM]
O=C(COC(=O)c1ccccc1-c1ccccc1[N+](=O)[O-])c1ccccc1	-12
CNC[C@@H]1Oc2ccc(N(C)C)cc2CC(=O)N(C)C[C@H]1C	-3
O=C(Nc1ccc(F)cc1)N1C[C@@H]2N[C@H](C1)C2c1ccc(-c2ccccc2F)cc1 (stereo partly specified)	-4
COc1ccc(NC(=O)N(C)C[C@@H]2OCCCC[C@@H](C)Oc3ccc(NC(=O)Nc4ccccc4)cc3C(=O)N([C@H](C)CO)C[C@@H]2C)cc1	-6
C[C@H]1CN(C)C(=O)c2cc(N)ccc2O[C@H]1CN(C)C(=O)OC(C)(C)C	7
N#C[C@@H]1[C@H](c2ccc(C#Cc3ccc(F)cc3)cc2)[C@@H](CO)N1C(=O)C1CCCC1	87*

Compound activity from PubChem BioAssay.
